Laboratory results reported in PubChem BioAssay (Tox21).
“And” between values parts separate entries of the source, which are not always exact repeats. Identical values can stand only once. Unmarked numbers belong to inactive results. Results filed as inconclusive are left out. Entries that show only a call come without a potency. The source made the active and inactive calls. Unless noted, calls come from the whole dose curve; as a rule, active = well fitted curve in the direction sought with a large enough effect in the repeat runs; inconclusive = weak or mixed curves; inactive = no such curve, though single readings can be large; an effect the other way counts as inactive or inconclusive.

Experiments:
[1] = qHTS assay for small molecule agonists of the p53 signaling pathway (AID 651631; calls by dose curve; note: nearly all actives have a fitted effect of over 15% in size; note: potency is the fitted concentration of half-maximal effect)
Procedure, shortened: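 HCT-116 cells carrying a beta-lactamase reporter under p53 response elements were dosed with compound for 16 h at 37 °C. LiveBLAzer B/G FRET substrate was then added for 2 h at room temperature, and fluorescence intensity was read to detect pathway agonism.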

[2] = qHTS assay for small molecules that induce genotoxicity in human embryonic kidney cells expressing luciferase-tagged ATAD5 (AID 651632); note: nearly all actives have a fitted effect of over 15% in size
Procedure, shortened: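 Test compounds were delivered by pin tool onto HEK293T reporter cells (2,000/well) expressing ATAD5 fused to luciferase. After 16 hr at 37C, 5% CO2, Amplite was added for 30 min at room temperature and luminescence was measured.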

[3] = qHTS assay for small molecule agonists of the p53 signaling pathway - cell viability (AID 651633; calls by dose curve;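 note: p53RE-bla HCT reporter cells with a stable beta-lactamase p53 reporter; series mostly up to about 83 µM; nearly all actives have a fitted effect of over 30% in size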)
Procedure, shortened: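 p53RE-bla cells, seeded at 4,000 per well and rested 5 h at 37 C/5% CO2, received compounds in DMSO for 16 h at 37 C. CellTiter-Glo was then added, and luminescence was read after 30 min at room temperature to gauge cytotoxicity.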

[4] = qHTS assay for small molecules that induce genotoxicity in human embryonic kidney cells expressing luciferase-tagged ATAD5 - cell viability (AID 651634; calls by dose curve; note: nearly all actives have a fitted effect of over 25% in size)
Procedure, shortened: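 Quantitative high-throughput format. HEK293T cells expressing ATAD5 fused to luciferase were plated at 2,000 cells/well and treated 15.5 hr with compound versus DMSO. Viability was determined by fluorescent live-cell protease substrate, 30 min at 37C.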

[5] = qHTS assay to test for compound auto fluorescence at 535 nm (green) in HepG2 cells (AID 720675)
[6] = qHTS assay to test for compound auto fluorescence at 460 nm (blue) in HEK293 cells (AID 720678)
Procedure, shortened: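 Cells were seeded and left to adhere for 4-5 hr at 37C. Compounds were then pin-transferred. After an overnight incubation at 37C under 5% CO2, intrinsic fluorescence at 405/460 nm was measured and referenced to triamterene.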

[7] = qHTS assay to test for compound auto fluorescence at 590 nm (red) in HEK293 cells (AID 720679)
Procedure, shortened: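 Each well held 2,000 HEK293 cells in medium containing 10% dialyzed FBS. Following 4-5 hr attachment at 37C, 23 nL test compound or DMSO was added; plates sat overnight, and red fluorescence (540/590nm) was recorded.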

[8] = qHTS assay to test for compound auto fluorescence at 535 nm (green) in HEK293 cells (AID 720680)
[9] = qHTS assay to test for compound auto fluorescence at 460 nm (blue) in HEK293 cell free culture (AID 720681)
Procedure, shortened: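 Test compounds were pinned into cell-free culture medium (DMEM with 10% FBS) and fluorescence was read directly at Ex/Em 405/460 nm. Signals were expressed as fluorescence equivalents of triamterene, with DMSO vehicle as control.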

[10] = qHTS assay to test for compound auto fluorescence at 535 nm (green) in HEK293 cell free culture (AID 720682)
Procedure, shortened: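 Green-label autofluorescence (485 nm excitation, 535 nm emission) measured on compound added to cell-free culture medium (DMEM, 10% FBS). Output is expressed relative to fluorescein.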

[11] = qHTS assay to test for compound auto fluorescence at 590 nm (red) in HEK293 cell free culture (AID 720683)
Procedure, shortened: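 Tox21 10K library compounds were pinned into cell-free DMEM with 10% FBS and fluorescence was read at excitation 540 nm. Activity is expressed as Rose Bengal sodium equivalency.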

[12] = qHTS assay to test for compound auto fluorescence at 590 nm (red) in HepG2 cell free culture (AID 720684)
Procedure, shortened: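 Readout: intrinsic compound fluorescence at 590 nm emission after 540 nm excitation, scaled to Rose Bengal sodium. Matrix was cell-free MEM with 10% FBS; DMSO vehicle wells served as control.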

[13] = qHTS assay to test for compound auto fluorescence at 535 nm (green) in HepG2 cell free culture (AID 720686)
[14] = qHTS assay to test for compound auto fluorescence at 460 nm (blue) in HepG2 cells (AID 720687)
Procedure, shortened: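 Cells (2,000/well in MEM with 10% FBS) attached overnight at 37 C, then were exposed to compound or DMSO for 1 hr at 37 C, 5% CO2. Fluorescence read at Ex/Em 405/460 nm, expressed as triamterene-equivalent signal.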

[15] = qHTS assay for small molecule disruptors of the mitochondrial membrane potential - cell viability (AID 720634; calls by dose curve;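 note: human HepG2 liver cancer cells; series mostly up to about 83 µM; nearly all actives have a fitted effect of over 20% in size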)
Procedure, shortened: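 Same-well counter-screen: following the MMP dye addition, CellTiter-Glo was added to 1 hr compound-treated HepG2 cells and luminescence read after 30 min at room temperature.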

[16] = qHTS assay for small molecule disruptors of the mitochondrial membrane potential (AID 720635); note: potency is the fitted concentration of half-maximal effect
Procedure, shortened: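 HepG2 cells (2,000/well) attached overnight at 37C, then took compound for 1 hr at 37C, 5% CO2. Mito-MPS dye was added for 30 min; fluorescence was read at 490/535 nm (monomers) and 540/590 nm (aggregates).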

[17] = qHTS assay to test for compound auto fluorescence at 590 nm (red) in HepG2 cells (AID 720674)
Procedure, shortened: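 Rose Bengal sodium served as the red fluorophore standard. HepG2 monolayers (overnight attachment, MEM with 10% FBS) were exposed to test compounds for 1 hr at 37 C and read at Ex 540/Em 590 nm.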

[18] = qHTS assay to test for compound auto fluorescence at 460 nm (blue) in HepG2 cell free culture (AID 720685)
Procedure, shortened: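 Cell-free plates of MEM plus 10% FBS received 23 nL compound or DMSO vehicle; blue-channel (405/460 nm) intensity scored against triamterene as reference fluorophore.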

[19] = biological target: Glucocorticoid receptor (Homo sapiens) (UniProt P04150); test: qHTS assay to identify small molecule agonists of the glucocorticoid receptor (GR) signaling pathway (AID 720691; active = well fitted activation curve with a large enough effect in the signal ratio in the repeat runs, not every such curve was filed as active; the % refers to the signal ratio)
Procedure, shortened: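 A HeLa cervical cancer line expressing GR and a glucocorticoid response element-driven beta-lactamase gene is treated with compounds for 18 h; LiveBLAzer B/G FRET substrate is then applied and fluorescence read.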

[20] = biological target: Glucocorticoid receptor (Homo sapiens) (UniProt P04150); test: qHTS assay to identify small molecule antagonists of the glucocorticoid receptor (GR) signaling pathway (AID 720692; active = well fitted inhibition curve with a large enough effect in the signal ratio in the repeat runs, not every such curve was filed as active; the % refers to the signal ratio)
Procedure, shortened: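 GRE-bla HeLa line, dex-stimulated (5 nM final). Compound exposure 18 h, 37 C. Beta-lactamase FRET read after 2 h RT substrate.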

Sequence of Glucocorticoid receptor (Homo sapiens) (P04150 whole entry, looked up): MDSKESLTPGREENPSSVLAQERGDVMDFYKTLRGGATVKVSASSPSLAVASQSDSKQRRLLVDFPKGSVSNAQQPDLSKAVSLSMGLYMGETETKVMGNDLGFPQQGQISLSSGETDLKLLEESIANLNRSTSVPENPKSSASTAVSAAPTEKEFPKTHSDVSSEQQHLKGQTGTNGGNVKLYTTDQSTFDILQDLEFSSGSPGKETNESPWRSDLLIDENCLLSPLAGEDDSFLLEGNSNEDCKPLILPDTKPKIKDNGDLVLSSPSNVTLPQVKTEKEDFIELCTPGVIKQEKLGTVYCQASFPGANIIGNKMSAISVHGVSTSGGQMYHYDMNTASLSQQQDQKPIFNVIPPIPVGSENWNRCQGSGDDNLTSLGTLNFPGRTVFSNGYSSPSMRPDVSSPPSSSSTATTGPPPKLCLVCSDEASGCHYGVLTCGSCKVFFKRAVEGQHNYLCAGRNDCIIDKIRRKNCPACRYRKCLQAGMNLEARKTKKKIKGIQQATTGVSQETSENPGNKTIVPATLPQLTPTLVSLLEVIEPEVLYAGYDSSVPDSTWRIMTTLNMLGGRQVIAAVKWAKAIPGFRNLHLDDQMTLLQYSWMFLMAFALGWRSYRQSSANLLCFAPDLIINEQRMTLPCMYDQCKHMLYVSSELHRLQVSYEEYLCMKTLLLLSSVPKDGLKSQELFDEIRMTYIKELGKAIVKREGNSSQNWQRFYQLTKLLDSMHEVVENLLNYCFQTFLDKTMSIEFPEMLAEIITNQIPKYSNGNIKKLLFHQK

| SMILES | Potency [1] | Potency [2] | Potency [3] | Potency [4] | outcome [5] | Potency [6] | outcome [7] | outcome [8] | Potency [9] | outcome [10] | outcome [11] | outcome [12] | outcome [13] | Potency [14] | Potency [15] | Potency [16] | outcome [17] | Potency [18] | Potency [19] | Potency [20] |
| --- | --- | --- | --- | --- | --- | --- | --- | --- | --- | --- | --- | --- | --- | --- | --- | --- | --- | --- | --- | --- |
| C=COCC(C)C | inactive | inactive | inactive | inactive | inactive | inactive | inactive | inactive | inactive | inactive | inactive | inactive | inactive | inactive |  |  |  |  |  |  |
| Cc1ccc(CO)cc1 | inactive | inactive |  | inactive | inactive |  | inactive |  | inactive | inactive | inactive | inactive | inactive | inactive | inactive | inactive | inactive | inactive | inactive | inactive |
| CC(C)=CCC1C(=O)N(c2ccccc2)N(c2ccccc2)C1=O | 15 µM (active) | inactive |  |  | inactive | inactive | inactive | inactive | inactive | inactive | inactive | inactive | inactive | inactive |  |  | inactive | inactive |  |  |
| O=C=Nc1cccc(C(F)(F)F)c1 | inactive | inactive |  | inactive | inactive | inactive | inactive | inactive | inactive | inactive | inactive | inactive | inactive | inactive |  |  | inactive | inactive | inactive |  |
| C1C[C@@H]2[C@H]3CC[C@H](C3)[C@@H]2C1 | inactive | inactive |  | inactive | inactive | inactive | inactive | inactive | inactive | inactive | inactive | inactive | inactive | inactive | inactive |  | inactive | inactive |  |  |
| O=C1c2ccccc2C(=O)C1(O)O | 27.4 µM (active) | inactive |  | inactive | inactive | inactive | inactive | inactive | inactive | inactive | inactive | inactive | inactive | inactive |  | 24.5 µM (active) | inactive | inactive | inactive |  |
| CCOC(=O)c1ccc(I)cc1 | inactive | inactive |  | inactive | inactive |  | inactive | inactive | inactive | inactive | inactive |  | inactive |  | inactive |  | inactive |  |  |  |
| O=[N+]([O-])c1ccc(Nc2ccc(Nc3ccccc3)c(S(=O)(=O)O)c2)c([N+](=O)[O-])c1 | inactive | inactive | inactive |  | inactive | inactive | inactive | inactive | inactive | inactive | inactive | inactive | inactive |  | inactive |  | inactive | inactive |  |  |
| O=c1c(O)c(-c2ccc(O)cc2)oc2cc(O)cc(O)c12 | inactive |  |  | inactive | inactive | inactive | inactive | inactive | inactive | inactive | inactive | inactive | inactive |  | inactive | 3.84 µM (active) and 328 nM (active) | inactive | inactive | inactive |  |
